Results filed as inconclusive are left out. A call without a number means that no potency is given here. Calls of active or inactive are those of the source. Calls follow the shape of the full dose curve.
The compounds below were run against cAMP-dependent protein kinase catalytic subunit alpha (Homo sapiens) (UniProt P17612) (assay: Protein Kinase A (PKA-HiBiT) SDR gain of signal screen). Conditions: PKA-HiBiT structural dynamics response (SDR), luminescence gain of signal; series mostly up to 32.9 µM.
From the text: National Center for Advancing Translational Sciences (NCATS),
National Institute of Health (NIH), Maryland
Discovery and optimization of novel protein-binding ligands underlies many of the methods and applications of biology, drug discovery, clinical diagnostics, and environmental toxicology. Assays for detecting the interaction of, for example, a molecule with a macromolecular target also referred to here as the target of interest (TOI) is dependent on a compatible output technology. Depending on the nature and knowledge surrounding the TOI, whether a receptor, enzyme, regulatory subunit or scaffold, or a sequence-defined nucleic acid folded into a complex tertiary structure, assay strategies can vary widely.
Here we exploit ligand-biased changes in the structural dynamics of the target protein to control reporter alpha complementation allowing a non-competitive, non-functional, non-separation measure of ligand-target interaction.
Using a chemical library of >1,200 compounds enriched for scaffolds known to be associated with the inhibition of firefly luciferase (FLuc) activity (PubChem AIDs 2309) we first illustrate and compare the Structural Dynamics Response (SDR) assay vs. the standard functional FLuc enzyme assay (2). Secondly, we show the specificity and sensitivity of the SDR for the Abelson tyrosine kinase (ABL1) compared to the serine/threonine protein kinase A, using an enriched chemical library of 128 compounds selected, in part, for activity annotated with ABL1 kinase activity using the Pharos database (3).
(1) A. S. Dixon et al., NanoLuc Complementation Reporter Optimized for Accurate Measurement of Protein Interactions in Cells. ACS Chem Biol 11, 400-408 (2016).
Chemistry & Biology, 19, 1060 - 1072 (2012).
(3) K. J. Kelleher et al., Pharos 2023: an integrated resource for the understudied human proteome. Nucleic Acids Res 51, D1405-D1416 (2023).
PROTOCOL TABLE (as described by Inglese J, Shamu CE and Guy RK. 2007)
SEQUENCE No. (e.g., 1, 2, 3, etc.); […] (e.g., C. elegans, Compounds, Incubation, Read, etc.); VALUE and DESCRIPTION.
1. Reagent. Dispense 4 uL PKA-N-HiBiT enzyme per well at a final enzyme concentration of 10 nM in buffer into columns 2-48 of four replicate Greiner 1536-well white,solid bottom high base, medium plates per assay. Dispense respective buffer without enzyme at 4 uL/well in column 1 of assay plates using BioRaptr 2.
2. Compounds. Library compounds added at 23 nL/well by pin transfer. DMSO neutral control and H-89 positive control added at 25 nL/well, transfer by Mosquito dispenser.
3. Incubation. Incubate enzyme and compounds at room temperature for 30 min, protect from light.
4. Reagent. (SDR assay) Add 3 uL/well of Nano-Glo HiBiT reagent (Promega) to assay plates.
5. Incubation. (SDR assay) Incubate enzyme solution HiBiT reagent at room temperature for 10 min, protected from light.
6. Detector. (SDR assay) Luminescence measured using CCD-based camera (ViewLux) with settings as follows: Exposure, 1 sec; Gain, High; Speed, Slow; Binning, 2X.
With Cc1cc(O)c2c(c1)C(=O)c1cc(O)cc(O)c1C2=O the Potency was “inactive”.
In the case of COc1ccc(-n2c(C)c([N+](=O)[O-])c3ccc(O)cc32)cc1, the Potency is reported as “inactive”.
With COc1cc(NC(=O)c2cccc(-n3cc(NC(=O)Nc4cccc(C)c4)cn3)c2)cc(OC)c1OC the Potency was “inactive”.
With Cn1cc(-c2cc3c(N4CCN(c5ncc([C@@](C)(N)c6ccc(F)cc6)cn5)CC4)ncnn3c2)cn1 the Potency was “inactive”.
For COc1cc2nccc(Oc3ccc(NC(=O)Nc4ccc(F)cc4F)c(F)c3)c2cc1OC, the Potency was “inactive”.
For Cc1cc(Nc2ncc3c(n2)N(C)C(=O)N(c2cc(NC(=O)c4cccc(C(F)(F)F)c4)ccc2C)C3)n(C)n1, the Potency was “inactive”.
Cc1nc(NC(=O)N2CCC[C@H]2C(N)=O)sc1-c1ccnc(C(C)(C)C(F)(F)F)c1 was tested, and the Potency was “inactive”.
In the case of CO[C@@H](C(=O)N1Cc2[nH]nc(NC(=O)c3ccc(N4CCN(C)CC4)cc3)c2C1)c1ccccc1, the Potency is reported as “inactive”.
For Cc1[nH]c2ccccc2c1C1=C(NCCc2ccc(F)cc2)C(=O)N(C)C1=O, the Potency was “inactive”.
With CC1(C)OCCn2c1nc1c(N3CCOCC3)nc(-c3cnc(N)nc3)nc12 the Potency was “inactive”.
Cc1cn(-c2cccc(NC(=O)c3ccc(C)c(Nc4nccc(-c5cccnc5)n4)c3)c2)cn1 was tested, and the Potency was “inactive”.
With O=C1CCC(N2C(=O)c3ccccc3C2=O)C(=O)N1 (stereo not given) the Potency was “inactive”.
Cc1ccc(C(=O)Nc2ccc(CN3CCN(C)CC3)c(C(F)(F)F)c2)cc1C#Cc1cnc2[nH]ncc2c1 was tested, and the Potency was “inactive”.
O=C(Nc1cc(C(F)(F)F)ccc1N1CCCCC1)c1ccncc1 was tested, and the Potency was “inactive”.
In the case of COc1ccc(-n2c(SCC#N)nc3sc4c(c3c2=O)CCCC4)cc1, the Potency is reported as “inactive”.
For Cc1cc(F)ccc1-c1nc(NCCN=C(N)NC#N)nc2c1ccc(=O)n2-c1c(F)cccc1F, the Potency was “inactive”.
In the case of CCN1C(=O)CNc2ncc(-c3ccc(-c4ncn[nH]4)nc3C)nc21, the Potency is reported as “inactive”.
In the case of CC(C)(NS(=O)(=O)c1ccc2c(Cl)cnc(N=C(N)N)c2c1)C(=O)O, the Potency is reported as “inactive”.
With Cc1sc2c(c1C)C(c1ccc(Cl)cc1)=N[C@@H](CC(=O)Nc1ccc(OCCOCCOCCOCCNc3cccc4c3C(=O)N(C3CCC(=O)NC3=O)C4=O)cc1)c1nnc(C)n1-2 (stereo not given in full) the Potency was “inactive”.
With Cc1ncc(NC(=O)c2ccc(CN3CCN(C)CC3)c(C(F)(F)F)c2)cc1Nc1nccc(-c2cccnc2)n1 the Potency was “inactive”.
With NC(=O)c1cccc(-c2cc(Nc3ccc(OC(F)(F)F)cc3)ncn2)c1 the Potency was “inactive”.
In the case of Cc1cc(F)ccc1-c1nc(NC(CO)CO)nc2c1ccc(=O)n2-c1c(F)cccc1F, the Potency is reported as “inactive”.
For Cn1sc(=O)n(Cc2ccccc2)c1=O, the Potency was “inactive”.
For Oc1ccc(-c2ccc(-c3cc(Nc4cccc(CNC5CC5)c4)n[nH]3)cc2)c(O)c1, the Potency was 10.7 µM (active).
Cc1ccc(NC(=O)c2ccc(CN3CCN(C)CC3)cc2)cc1Nc1nc(-c2cccnc2)cs1 was tested, and the Potency was “inactive”.
In the case of Nc1nc(Nc2ccc(S(N)(=O)=O)cc2)n(C(=S)Nc2c(F)cccc2F)n1, the Potency is reported as 11.1 µM (active).
In the case of N#Cc1cccc(-c2c[nH]c3ncnc(N4CCOCC4)c23)c1, the Potency is reported as 13.4 µM (active).
In the case of Cc1c(Cl)cccc1S(=O)(=O)Nc1nc(NCCc2ccccc2)nc2c1CN(Cc1ccccc1)CC2, the Potency is reported as “inactive”.
Cc1cc(Nc2ncc3cc(-c4c(Cl)cccc4Cl)c(=O)n(C)c3n2)ccc1F was tested, and the Potency was “inactive”.
CCCCCCCCCCCCc1ccc(S(=O)(=O)Nc2nncs2)cc1 was tested, and the Potency was “inactive”.
In the case of COc1cc2ncnc(Oc3cccc(NC(=O)Nc4cc(C(C)(C)C(F)(F)F)on4)c3)c2cc1OC, the Potency is reported as “inactive”.
With Cc1cn(-c2cc(F)cc(NC(=O)c3ccc(C)c(Nc4nccc(-c5cccnc5)n4)c3)c2)cn1 the Potency was “inactive”.
With O=C(Nc1ccc(OC(F)(F)F)cc1)c1sccc1NCc1ccnc2ccccc12 the Potency was “inactive”.
In the case of COC(=O)Nc1ccc(-c2nc(N3CCOCC3)c3cnn(C4CCN(C(=O)OC)CC4)c3n2)cc1, the Potency is reported as “inactive”.
In the case of CNS(=O)(=O)c1ccc2c(c1)/C(=C/c1[nH]c3c(c1CCCN1CCN(C)CC1)CCCC3)C(=O)N2, the Potency is reported as “inactive”.
For CSc1cccc(Nc2ncc3cc(-c4c(Cl)cccc4Cl)c(=O)n(C)c3n2)c1, the Potency was “inactive”.
CN1CCN(C2CCC(n3cc(-c4ccc(Oc5ccccc5)cc4)c4c(N)ncnc43)CC2)CC1 (stereo not given) was tested, and the Potency was “inactive”.
For Cn1ncc(NC(=O)c2nc(-c3c(F)cccc3F)sc2N)c1N1CC[C@@H](N)[C@H](F)CC1, the Potency was 0.7 µM (active).
c1cc(-c2cc(C3CCNCC3)[nH]n2)ccn1 was tested, and the Potency was 3.62 µM (active).
With O=S(=O)(/N=C/c1c(O)ccc2ccccc12)c1cccs1 the Potency was “inactive”.
